This passage reports Potency, viability change, negative = cytotoxic and activity change, negative = cytotoxicity results from PubChem BioAssay (Tox21).

Structures are written as SMILES. Values joined by “and” are separate entries in the source; they are usually repeats but may differ in a detail not shown here. Equal values may be shown once. Inconclusive results are not listed. Values without a mark were called inactive. Active and inactive are the calls of the source. The call rests on the fitted dose curve; in most records, active means well fitted cell-killing curve with a large enough effect in the repeat runs; inconclusive means weak or mixed curves, or effect the other way; inactive means flat fitted curve, though single readings scatter.

Experiment [1] is described as follows: cAMP Responsive Elements (CRE) small molecule antagonists, cell-based qHTS assay: qHTS cell viability counter screen (AID 2060913). Further: nearly all actives have a fitted effect of over 40% in size. The following applies: CRE-bla HEK293T viability, CellTiter-Glo luminescence, 5 h; series mostly up to 92.4 µM. The method in brief: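 Steps: cells plated and held 18 hrs at 37 C/5% CO2; compounds and NKH477 (0.25 uM final) added; 3 hrs incubation; reporter substrate read; CellTiter-Glo added to measure cytotoxicity by luminescence.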
Background: qHTS replaces the single test concentration by a dilution series.

The nature of experiment [2]: cAMP Responsive Elements (CRE) small molecule agonists, cell-based qHTS assay: qHTS cell viability counter screen (AID 2060914). Further: nearly all actives have a fitted effect of over 50% in size. Conditions: CRE-bla HEK293T viability, CellTiter-Glo luminescence, 5 h; series mostly up to 92.4 µM. The method in brief: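 Cytotoxicity was measured as ATP luminescence (CellTiter-Glo, 30 min at room temperature) in the same wells as the CRE-bla FRET read-out. HEK293T CRE-bla cells had 3 h compound exposure at 37C/5% CO2.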
On the % scale 0 is the no-effect control and ±100 the full control effect; potency means the concentration at half of the fitted maximal effect.

For `O=C1OC2(c3ccc(O)cc3Oc3cc(O)ccc32)c2ccccc21`, the Potency result in experiment [1] and in experiment [2] was “inactive” each time.

For `CC(C)OC(=O)OCOP(=O)(CO[C@H](C)Cn1cnc2c(N)ncnc21)OCOC(=O)OC(C)C`, the Potency result in experiment [1] and in experiment [2] was “inactive” in each case.

Take `CCN(CCCCOC(=O)c1ccc(OC)c(OC)c1)C(C)Cc1ccc(OC)cc1` (stereo unspecified): the Potency entry in experiment [1] and in experiment [2] was “inactive” in each case.

As for `CCC(C)OC(=O)N1CCCCC1CCO` (stereo unspecified), the Potency entry in experiment [1] and in experiment [2] was “inactive” in each case.

With `CCN(CC)S(=O)(=O)c1ccc(C(=O)O)cc1`, the Potency entry in experiment [1] and in experiment [2] was “inactive” each time.

Take `Oc1cn2c(n1)Nc1ccc(Cl)c(Cl)c1C2`: the viability change, negative = cytotoxic in experiment [1] was 7.34% [at 18.9 µM]. Also, the activity change, negative = cytotoxicity in experiment [2] is -5.61% [at 18.9 µM].

Turning to `CCC(C)(CCC(C)C)C(=O)[O][Sn]([CH3])([CH3])[O]C(=O)C(C)(CC)CCC(C)C` (stereo unspecified), the Potency result in experiment [1] and in experiment [2] was “inactive” each time.

In the case of `CC(O)Cn1cnc2c1c(=O)n(C)c(=O)n2C` (stereo unspecified), the Potency entry in experiment [1] and in experiment [2] was “inactive” in each case.

For `O=NO`, the Potency result in experiment [1] and in experiment [2] was “inactive” throughout.

Regarding `C1=CCC2CC=CC2C1` (stereo unspecified), the Potency entry in experiment [1] and in experiment [2] was “inactive” throughout.

With `COC(=O)/C=C/c1ccccc1`, the Potency result in experiment [1] and in experiment [2] was “inactive” in each case.

On to `CCCCCCCCCCCCCCCCCC(=O)OCCCCCCCCCCCCCC(C)C`, for which the Potency entry in experiment [1] and in experiment [2] was “inactive” in each case.

For the compound `CCCCC(=O)OCC(=O)[C@H]1[C@H](C)C[C@H]2[C@@H]3C[C@H](F)C4=CC(=O)C=C[C@]4(C)[C@@]3(F)[C@@H](O)C[C@@]21C`, the Potency entry in experiment [1] and in experiment [2] was “inactive” in each case.

As for `CCCCOC(=O)CCCCCCCCC(=O)OCCCC`, the Potency entry in experiment [1] and in experiment [2] was “inactive” in each case.

Take `CCCCCCCCCCCCc1ccccc1O`: the Potency in experiment [1] is 53.8 µM (active) and 32 µM (active); in experiment [2], 60.3 µM (active) and 54.5 µM (active).

With `CCCCCCCCS(=O)(=O)O`, the Potency result in experiment [1] and in experiment [2] was “inactive” each time.

Take `CCCCCCC1(C)CCC(=O)O1` (stereo unspecified): the Potency result in experiment [1] and in experiment [2] was “inactive” throughout.

As for `CC(C)=CCCC(C)CC=O` (stereo unspecified), the Potency result in experiment [1] and in experiment [2] was “inactive” throughout.

Turning to `CC(C)c1ccc(C#N)cc1`, the Potency entry in experiment [1] and in experiment [2] was “inactive” throughout.

In the case of `CCCC[N+](C)(CCCC)CCCC`, the Potency entry in experiment [1] and in experiment [2] was “inactive” in each case.

Take `CCOCC(=O)O`: the Potency result in experiment [1] and in experiment [2] was “inactive” each time.

`COc1ccnc(CS(=O)c2nc3cc(OC(F)F)ccc3[nH]2)c1OC` (stereo unspecified): the Potency result in experiment [1] and in experiment [2] was “inactive” in each case.

For the compound `CCCCCC(=O)CC`, the Potency result in experiment [1] and in experiment [2] was “inactive” in each case.

Consider `CC(=O)[C@@]1(O)CC[C@H]2[C@@H]3C[C@H](C)C4=CC(=O)C=C[C@]4(C)[C@@]3(F)[C@@H](O)C[C@@]21C`, for which the Potency result in experiment [1] and in experiment [2] was “inactive” throughout.

In the case of `Nc1ccc(C(=O)Nc2ccccc2N)cc1`, the Potency entry in experiment [1] and in experiment [2] was “inactive” throughout.

On to `CN(C)CCCNCCCN(C)C`, for which the Potency result in experiment [1] and in experiment [2] was “inactive” in each case.

With `CCC(C(=O)NC(=O)NC(C)=O)c1ccccc1` (stereo unspecified), the Potency entry in experiment [1] and in experiment [2] was “inactive” throughout.

Consider `COc1cc([N+](=O)[O-])ccc1N`, for which the Potency result in experiment [1] and in experiment [2] was “inactive” in each case.

As to `CCc1cccc(C)c1N(C(=O)C(=O)O)C(C)COC` (stereo unspecified), the Potency entry in experiment [1] and in experiment [2] was “inactive” throughout.

In the case of `CC(=O)O[C@@H]1CC2C3CCc4cc(OC(=O)c5ccccc5)ccc4C3CCC2(C)[C@H]1OC(C)=O` (stereo partly specified), the Potency result in experiment [1] and in experiment [2] was “inactive” each time.

On to `Nc1ncnc(Nc2ccccc2)n1`, for which the Potency entry in experiment [1] and in experiment [2] was “inactive” each time.

With `CC(=O)Nc1ccc(N)cc1`, the Potency result in experiment [1] and in experiment [2] was “inactive” throughout.

In the case of `c1ccc2[nH]cnc2c1`, the Potency entry in experiment [1] and in experiment [2] was “inactive” in each case.

Consider `CC(C)=CC(C)(C)C`, for which the Potency result in experiment [1] and in experiment [2] was “inactive” each time.

Regarding `N#CCCOCCC#N`, the Potency result in experiment [1] and in experiment [2] was “inactive” in each case.

As to `C=CC(=O)OCC1CCCO1` (stereo unspecified), the Potency result in experiment [1] and in experiment [2] was “inactive” each time.

Consider `CC(CCO)CCc1ccccc1` (stereo unspecified), for which the Potency result in experiment [1] and in experiment [2] was “inactive” each time.

With `CC(=O)C(C)=O`, the Potency result in experiment [1] and in experiment [2] was “inactive” in each case.

For `CCCCOC(=O)CC#N`, the Potency result in experiment [1] and in experiment [2] was “inactive” in each case.

As for `O=C1Cc2ccccc2N1c1c(Cl)cccc1Cl`, the Potency entry in experiment [1] and in experiment [2] was “inactive” each time.

With `C[Si](O[Si](C)(C)C)O[Si](C)(C)C`, the Potency entry in experiment [1] and in experiment [2] was “inactive” in each case.

As for `CCC(C)C1N=C(C)C(C)S1` (stereo unspecified), the Potency result in experiment [1] and in experiment [2] was “inactive” in each case.

On to `FC(F)(F)c1ccccc1`, for which the Potency result in experiment [1] and in experiment [2] was “inactive” each time.

As to `CCCCCCCOC(=O)CCC`, the Potency entry in experiment [1] and in experiment [2] was “inactive” each time.

Turning to `COc1ccc(S(=O)(=O)Nc2nnc(CC(C)C)s2)cc1`, the Potency entry in experiment [1] and in experiment [2] was “inactive” throughout.

For `Cc1cc(C)c(NC(=O)CN(CC(=O)O)CC(=O)O)c(C)c1Br`, the Potency result in experiment [1] and in experiment [2] was “inactive” throughout.

With `COc1ccc(C(=O)Nc2ccccc2)cc1[N+](=O)[O-]`, the Potency entry in experiment [1] and in experiment [2] was “inactive” throughout.

Take `CC(=O)CC(C)C`: the Potency entry in experiment [1] and in experiment [2] was “inactive” throughout.

For the compound `COc1cc(OC)nc(O[C@H](C(=O)O)C(OC)(c2ccccc2)c2ccccc2)n1`, the Potency entry in experiment [1] and in experiment [2] was “inactive” in each case.

With `C/C=C/C(=O)CC`, the viability change, negative = cytotoxic in experiment [1] was 6.92% [at 18.9 µM]. The activity change, negative = cytotoxicity in experiment [2] was 7.79% [at 18.9 µM].

For `CC(C)(Oc1ccc(C2CC2(Cl)Cl)cc1)C(=O)O` (stereo unspecified), the Potency result in experiment [1] and in experiment [2] was “inactive” each time.

On to `COc1cc(OC)c2ccc(=O)oc2c1`, for which the Potency result in experiment [1] and in experiment [2] was “inactive” throughout.

In the case of `CCN(CC)c1ccc(N=Nc2ccccc2)cc1`, the Potency entry in experiment [1] and in experiment [2] was “inactive” throughout.
